The record followed here is PubChem BioAssay (NCATS).

Records with an inconclusive call do not appear. Calls of active or inactive are those of the source. Calls follow the shape of the dose curve; as a rule, active = well fitted inhibition curve with a large enough effect; inconclusive = small, poorly fitted or top-dose-only effect; inactive = flat fitted curve, though single readings scatter. Peptide text beside a SMILES is read from it.

The assay concerns CRL-7250. Kind of assay: qHTS assay to identify novel small-molecules to repurpose for Merkel cell carcinoma treatment (AID 1296009). Also: nearly all actives have a fitted effect of over 60% in size. Particulars: MCC and control cell lines, CellTiter-Glo viability, 72 h; series mostly up to 92 µM; activity change, negative = cytotoxicity: at the top concentration. The source says: MCC is a rare and aggressive neuroendocrine skin cancer with limited treatment options. Approximately 80% of MCCs have the Merkel cell polyomavirus (MCPyV) DNA integrated into the host genome (virus-positive: VP-MCC) and viral oncogenes drive oncogenesis. The remaining MCCs are virus-negative (VN-MCC) and are caused by UV mutagenesis. To identify novel treatments for VP-MCC and/or VN-MCC we screened three VP-MCC cell lines (WAGA, MKL-1, MKL-2), three VN-MCC cell lines (MCC-13, MCC-26, UISO), and four immortalized, non-transformed control cell lines (HaCaT, HEK293T, CRL7250, NIH-3T3) against ~2,400 compounds in the NCGC Pharmaceutical Collection (NPC) and ~1,900 compounds in the Mechanism Interrogation PlatE (MiPE). Using cell viability as a readout (CellTiter-Glo assay) we found both overlapping and distinct drugs that can be repurposed for the treatment of VP-MCC and VN-MCC.
A high-throughput screen was conducted in 1536-well white flat bottom plates (Corning) on a Kalypsys robotic system. Cell lines WAGA, MKL-1, MKL-2, MCC-13, MCC-26, UISO, HaCaT, HEK293T, CRL7250, and NIH-3T3 were screened against 2 small molecule annotated drug libraries NPC and MIPE in dose response (8 and 11 pt. respectively) measuring cell viability after 72 hours of incubation. […] A 1,536 pintool (Kalypsys) was used to transfer 23 nL of compound in DMSO to the 1,536-well assay plates. After 72 hr incubation at 37 degree celsius, 2.5 uL of CellTiter-Glo (Promega) was dispensed into each well using a BiorapTR. Plates were incubated at room temperature for 10 min, transferred to a ViewLux (PerkinElmer) and the luminescence was recorded using an exposure time of 2 seconds. Relative luminescence units (RLUs) were normalized to in-plate controls (no cells as a positive (cytotoxicity) control, DMSO as negative control) and the normalized data was processed using NCATS in-house software.
For `Cc1cc(C(=O)N2Cc3cnn(C)c3Nc3ccccc32)ccc1CNC(=O)N1CCN(Cc2cc(O)cc(O)c2)CC1`, the molecule was called inactive. Take `COCC1OC(n2cnc3c(=O)[nH]cnc32)C(O)C1O` (stereo not given): the molecule was classed as inactive.

Consider `O=c1[nH]ccc2nc(-c3ccc(CN4CCC(c5nc(-c6ccccn6)n[nH]5)CC4)cc3)c(-c3ccccc3)cc12`, for which the result was inactive. As for `CCC(=O)NS(=O)(=O)c1ccc(-c2c(-c3ccccc3)noc2C)cc1`, the molecule was called inactive.

`C=C1C(O)CCC2(C)CC3(OC)OC(=O)C(C)=C3CC12` (stereo not given): the call was inactive. For the molecule `C[C@@H](O)[C@H](N)C(=O)N1CCC[C@H]1C(=O)N1CCC[C@H]1C(=O)N[C@H](C(N)=O)[C@@H](C)O` (H-TPPT-NH2), the outcome is “inactive [at 9.27 µM]”. On to `CC(=O)O[C@H]1C[C@@]2(C)[C@@H](C[C@@H](O)[C@H]3[C@@]4(C)CC[C@@H](O)[C@@H](C)[C@@H]4CC[C@@]32C)/C1=C(\CCC=C(C)C)C(=O)O`, for which the call was inactive. As to `CON(C)C(=O)[C@H](O)[C@H](Cc1ccccc1)NC(=O)c1cc2cc(Cl)ccc2[nH]1`, the molecule was classed as inactive. The entry for `CC(=O)OC/C(=C/C(=O)O)CC[C@@H]1C(C)=CC(=O)[C@@H]2C(C)(C)CCC[C@@]12C` is “inactive”.

With `O=C(C[C@@H]1CC=CCCC(=O)O[C@H](c2ccccc2)CNC1=O)NCc1ccc(Cl)cc1`, the molecule was classed as inactive. The entry for `C[C@@H]1CC[C@]2(C(=O)O[C@@H]3O[C@H](CO)[C@@H](O)[C@H](O)[C@H]3O)CC[C@]3(C)C(=CCC4[C@@]5(C)C[C@@H](O)[C@H](O)C(C)(C)C5CC[C@]43C)C2[C@]1(C)O` (stereo not given in full) is “inactive [at 17.4 µM]”; for `COc1cc2ncnc(Nc3ccc(F)c(Cl)c3)c2cc1O` it is “inactive”. As for `COC(=O)C1=COC(OC2OC(CO)C(O)C(O)C2O)C2C(COC(=O)/C=C/c3ccc(O)c(O)c3)C(O)C(O)C12` (stereo not given), the “outcome” value is “inactive [at 17.4 µM]”. In the case of `CC12CC(c3ccoc3)OC(=O)C1CCC1(C)C2CCC(O)C1(C)O` (stereo not given), the molecule was called inactive. `CCCCCCCCCCCCCCCC(=O)O[C@H]1[C@@H](O)[C@@H](O)[C@@H]([C@H](NC(=O)[C@@H]2C[C@@H](CCC)CN2C)[C@H](C)Cl)O[C@@H]1SC`: the result was inactive. As to `CC(O)CCC1C(CO[C@@H]2O[C@H](CO)[C@@H](O)[C@H](O)[C@H]2O)CC(O)CC1(C)C` (stereo not given in full), the result was inactive. As for `Cc1ncc([N+](=O)[O-])n1CC(O)CN1CCOCC1` (stereo not given), the result was inactive. The entry for `CC1(C)CCC[C@@]2(C)[C@H]1[C@H](O)C=C1COC(=O)[C@@]12O` is “inactive”. Regarding `Clc1ccc2c(c1)C1=NCCN1c1c(-c3noc(C4CC4)n3)ncn1-2`, the molecule was called inactive. For the molecule `CCCCNc1ccc(-c2ccc(CN3CCOCC3)cn2)c(NC2CCC(O)CC2)c1` (stereo not given), the “outcome” value was “inactive [at 17.4 µM]”.

`COC(=O)C(C)C1CCC2(C)C(=O)C=CC(C)(O)C2C1O` (stereo not given): the molecule was classed as inactive. `COc1ccccc1N1CCN(CC(C(=O)NC(C)(C)C)c2ccccc2)CC1` (stereo not given): the molecule was called inactive. With `COc1cc([C@@H](O[C@@H]2O[C@H](CO)[C@@H](O)[C@H](O)[C@H]2O)[C@@H]2CO[C@H](c3ccc(O)c(OC)c3)[C@H]2CO)ccc1O`, the “outcome” value is “inactive [at 17.4 µM]”.

For `CC[C@@H](Nc1c(Nc2cccc(C(=O)N(C)C)c2O)c(=O)c1=O)c1ccc(C)o1`, the molecule was called inactive. As to `CC(=O)OC[C@]12[C@H](OC(C)=O)C(=O)[C@@H]3[C@@H](O)[C@@]14O[C@@]3(C)COC(=O)c1cccnc1[C@@H](C)[C@H](C)C(=O)O[C@@H]([C@H](OC(C)=O)[C@@H]2OC(C)=O)[C@]4(C)O`, the “outcome” value is “inactive [at 17.4 µM]”. For `CC(=O)NC(C(=O)OC1CCC(C)(C)C2CC=C3C(=O)OCC3C12C)C(C)C` (stereo not given), the result was inactive. With `COc1cc(/C=C/C(=O)O[C@H]2[C@@H]3C=CO[C@@H](O[C@@H]4O[C@H](CO)[C@@H](O)[C@H](O)[C@H]4O)[C@@H]3[C@@]3(CO)O[C@@H]23)ccc1O`, the “outcome” value was “inactive [at 17.4 µM]”. Consider `CC1CC(=O)C2C(O)(C1)CC(O)C13OC1c1c(O)cccc1C(=O)C23O` (stereo not given), for which the call was inactive. For the molecule `COCC1OC(OC(C)(C)C2CCC3(C)C=C(C4CCC5C4(C)CC(O)C4OC(C(C)(C)O)CCC45C)CCC3O2)C(NC(C)=O)C(O)C1O` (stereo not given), the “outcome” value is “inactive [at 17.4 µM]”. The entry for `C=C(C)[C@@H]1[C@H]2OC(=O)[C@H]1[C@]1(O)C[C@H]3O[C@]34C(=O)O[C@H]2[C@]14C` is “inactive”; for `CC1(C=O)CCCC2(C)C1CCC13CC(CO)C(CCC12)C3` (stereo not given) it is “inactive”; for `COC(=O)/C=C/C=C/C(=O)OC1C=C2COC(=O)C2(O)C2(C)CCCC(C)(C)C12` (stereo not given) it is “inactive [at 17.4 µM]”. Regarding `Cc1nc(C(=O)N2CCC[C@H]2Cc2nnc(-c3ccccc3)o2)c(-c2ccccc2F)s1`, the molecule was called inactive. Consider `CC(C)C1NC(=O)C2CCCN2C1=O` (stereo not given), for which the molecule was called inactive. The entry for `CNC[C@@H](O)[C@@H](O)[C@H](O)[C@H](O)CO` is “inactive”. Take `COc1ccccc1CN[C@H]1CCCN[C@H]1c1ccccc1`: the molecule was classed as inactive. Regarding `CCN(CCN(C)C)C(=O)CNCc1cc(C(N)=O)ccn1`, the molecule was classed as inactive. As for `C=C1CCC2C(C)(C(=O)O)CCCC2(C)C1CCC1=CCOC1=O` (stereo not given), the call was inactive. For `COc1ccc(/C=C/C(=O)O[C@@H]2[C@@H](OC(C)=O)[C@@H](OC(C)=O)[C@H](O[C@H]3[C@@H]4C=CO[C@@H](O[C@@H]5O[C@H](CO)[C@@H](O)[C@H](O)[C@H]5O)[C@@H]4[C@@]4(CO)O[C@@H]34)O[C@H]2C)cc1`, the “outcome” value is “inactive [at 17.4 µM]”. Turning to `COC(=O)[C@@H](O)[C@H]1[C@@]2(C)CC3(O)[C@@H](C(=O)[C@H]2O)[C@]24O[C@]25CC(=O)O[C@@H](c2ccoc2)[C@]5(C)CCC4[C@]13C` (stereo not given in full), the “outcome” value is “inactive [at 17.4 µM]”.
